We go through 22 compounds from PubChem BioAssay (Tox21).

The nature of assay [1]: A CellTox Green Cytotoxicity Assay to monitor cytotoxicity in HEK293 cells - 40 hour (AID 1224871). Further: nearly all actives have a fitted effect of over 45% in size. Further: potency means the concentration at half of the fitted maximal effect. In outline:
(§1)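 Cells (HEK293, 600/well) and dye reagent are dispensed together. After 5 h at 37 C, 23 nL compound is pinned in. Plates stay at 37 C for 40 h with fluorescence read at 0h, 8h, 16h, 24h, 32h and 40h.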

A short description of assay [2]: qHTS RealTime-Glo MT Cell Viability Assay in HEK293 cells - 16 hour (AID 1224872). Further: top concentration of the series differs between compounds; nearly all actives have a fitted effect of over 50% in size. In outline: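 HEK293 cells seeded with NanoLuc/prosubstrate reagent, rested 5 h at 37 C, then dosed and kept at 37 C up to 40 h. Nonlytic real-time luminescence from viable cells read at 0, 8, 16, 24, 32 and 40 h.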
Assay [3] is described as follows: qHTS RealTime-Glo MT Cell Viability Assay in HepG2 cells - 8 hour (AID 1224873). Further: nearly all actives have a fitted effect of over 55% in size. In outline: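 Real-time viability: cells seeded at 600 per well together with NanoLuc and cell-permeant prosubstrate, compounds added after 5 h incubation. Luminescence tracked at 0, 8, 16, 24, 32 and 40 h of exposure.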
A short description of assay [4]: qHTS RealTime-Glo MT Cell Viability Assay in HEK293 cells - 40 hour (AID 1224874). Further: nearly all actives have a fitted effect of over 50% in size. To be noted: RealTime-Glo luminescence; max response: hits give low values. In outline: (§2)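 Real-time viability in HEK293: signal arises when living cells convert a prosubstrate for NanoLuc in the medium, so luminescence tracks viable cell number. Compound (23 nL, DMSO) added 5 h post-seeding; kinetic reads at 0–40 h, 37 C.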

A short description of assay [5]: A CellTox Green Cytotoxicity Assay to monitor cytotoxicity in HepG2 cells - 16 hour (AID 1224876). Further: nearly all actives have a fitted effect of over 45% in size. Further: potency means the concentration at half of the fitted maximal effect. In outline:
(§3)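 Cells and non-lytic dye reagent are dispensed together (600 HepG2 cells/well) and incubated 5 h before DMSO compound transfer. Kinetic fluorescence is then recorded in the same wells during 40 h at 37 C.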

Assay [6] is described as follows: qHTS RealTime-Glo MT Cell Viability Assay in HepG2 cells - 32 hour (AID 1224877). Further: nearly all actives have a fitted effect of over 55% in size. In a few lines: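 HepG2 cells (600/well) were dispensed with RealTime-Glo reagents, incubated 5 h at 37 °C, then treated with compounds in DMSO for up to 40 h. Nonlytic NanoLuc luminescence reflecting viable cells was read at each stated time point.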
A short description of assay [7]: A CellTox Green Cytotoxicity Assay to monitor cytotoxicity in HepG2 cells - 40 hour (AID 1224879). Further: nearly all actives have a fitted effect of over 40% in size. Further: potency means the concentration at half of the fitted maximal effect. In a few lines: as §3
The nature of assay [8]: qHTS RealTime-Glo MT Cell Viability Assay in HEK293 cells - 0 hour (AID 1224880). Further: top concentration of the series differs between compounds; nearly all actives have a fitted effect of over 45% in size. In outline:
as §2

Assay [9] can be described thus: A CellTox Green Cytotoxicity Assay to monitor cytotoxicity in HepG2 cells - 24 hour (AID 1224878). Further: nearly all actives have a fitted effect of over 45% in size. Further: potency means the concentration at half of the fitted maximal effect. In outline: as §3
Assay [10] can be described thus: A CellTox Green Cytotoxicity Assay to monitor cytotoxicity in HEK293 cells - 24 hour (AID 1224875). Further: nearly all actives have a fitted effect of over 45% in size. Further: potency means the concentration at half of the fitted maximal effect. On activity change: series mostly up to about 77 µM. In a few lines:
as §1

Inconclusive results are not listed. A number with no mark means an inactive call. Activity calls are given as the source filed them. The call rests on the fitted dose curve; in most records, active means well fitted curve in the direction sought with a large enough effect in the repeat runs; inconclusive means weak or mixed curves; inactive means no such curve, though single readings can be large; an effect the other way counts as inactive or inconclusive.
On the % scale 0 is the no-effect control and ±100 the full control effect.

Take `NCC(=O)O`: the cytotoxicity increase is 1.17% [at 15.8 µM] in assay [1], 8.58% [at 15.8 µM] in assay [5] and 1.98% [at 15.8 µM] in [7]. The activity change, negative = cytotoxicity was 4.48% [at 15.8 µM] in assay [2] and -1.51% [at 15.8 µM] in assay [8]. In assay [3], the viability change, negative = cytotoxic is 8.37% [at 15.8 µM]. For the same compound, in [4], the max response was 8.51%. Moreover, the activity change, negative = cytotoxic in assay [6] was 0.863% [at 15.8 µM].
Turning to `CC(CC=O)c1ccccc1` (stereo not given), the Potency entry in assay [1], in [2], in [3], in [5], in assay [9] and in assay [7] was “inactive” each time. For the same compound, in assay [8], the Potency entry was “inactive”. For the same compound, in assay [4], the max response was 0.684%.
Take `CCC(CC)Nc1ccc(C)c(C)c1`: the Potency result in assay [1], in assay [2], in [3], in [6], in assay [7] and in assay [8] was “inactive” throughout. In addition, in assay [4], the max response was 12.5%.
Turning to `O=C(O)C1(C(=O)O)CCC1.[NH2-].[NH2-].[Pt+2]`, the Potency entry in [1], in [2], in [3], in assay [5], in [6] and in [9] was “inactive” throughout. For the same compound, the Potency entry in assay [7] and in assay [8] was “inactive” each time. Moreover, in assay [4], the max response is -1.65%.
With `OCCNCc1ccccc1`, the Potency entry in assay [1], in assay [2], in assay [3], in [5], in assay [6] and in assay [9] was “inactive” each time. In addition, the Potency entry in assay [7] and in assay [8] was “inactive” each time. Further, in assay [4], the max response is -10.3%.
Consider `CC(C)O.CC(C)O.CCOC(=O)/C=C(\C)O.CCOC(=O)/C=C(\C)O.[Ti]`, for which the Potency result in assay [1], in [2], in [3], in [5], in assay [6] and in assay [8] was “inactive” each time. Moreover, the max response in assay [4] was -0.8%.
Turning to `C=C(C)C(=O)OCC`, the Potency result in assay [1], in assay [2], in [3], in assay [5], in assay [9] and in assay [8] was “inactive” in each case. Moreover, the max response in [4] was 2.67%.
As to `CCOC(=O)C1=C[C@]2(CC)CCCN3CCc4c(n1c1ccccc41)[C@@H]32`, the Potency entry in [1], in assay [2], in assay [3], in assay [10] and in assay [8] was “inactive” each time. Also, the max response in [4] is -21.2%.
Regarding `CCOC(=O)Cc1cccc2ccccc12`, the Potency result in assay [1], in [2], in [3], in assay [6] and in assay [8] was “inactive” each time. In addition, in assay [4], the max response was -4.39%. In addition, the Potency in assay [7] was 21.9 µM (active).
Take `Cc1ccc(N=Nc2c(O)c(C(=O)O)cc3ccccc23)c(S(=O)(=O)O)c1`: the Potency entry in assay [1], in [2], in assay [3], in assay [10], in assay [5] and in assay [6] was “inactive” each time. The Potency entry in assay [9], in assay [7] and in assay [8] was “inactive” in each case.
Take `CCCCC(CC)COC(=O)COc1ccc(Cl)cc1Cl` (stereo not given): the Potency result in assay [1], in [2], in assay [3], in [10], in assay [5] and in assay [6] was “inactive” each time. In addition, the Potency result in assay [9], in assay [7] and in assay [8] was “inactive” in each case.
On to `Cc1cccc(C)c1NC(=O)CN(CC(=O)O)CC(=O)O`, for which the Potency entry in [1], in assay [2], in [3], in assay [6], in assay [9] and in [7] was “inactive” throughout. Further, the Potency result in [8] was “inactive”. Further, the max response in assay [4] was 5.56%.
Regarding `O=[N+]([O-])c1ccc2[nH]ncc2c1`, the Potency entry in assay [1], in assay [2], in [3], in assay [6], in [9] and in assay [7] was “inactive” each time. The Potency result in assay [8] is “inactive”. The max response in [4] is -13.3%.
For `O=C(NCCO[N+](=O)[O-])c1cccnc1`, the Potency result in assay [1], in assay [2], in [3], in assay [10], in [5] and in assay [6] was “inactive” in each case. Besides, the Potency entry in assay [9], in assay [7] and in [8] was “inactive” in each case.
Regarding `CC(C)(C)Cl`, the Potency entry in assay [1], in assay [2], in assay [3], in assay [10], in assay [5] and in assay [6] was “inactive” in each case. The Potency entry in [9], in assay [7] and in assay [8] was “inactive” throughout.
For the compound `C[Si](C)(CCCN)O[Si](C)(C)CCCN`, the Potency entry in assay [1], in [2], in [3], in [10], in [5] and in assay [6] was “inactive” throughout. Also, the Potency entry in assay [9], in [7] and in assay [8] was “inactive” in each case.
As to `O=P(O)(OCc1ccccc1)OCc1ccccc1`, the Potency result in assay [1], in assay [2], in assay [3], in [5], in assay [6] and in [9] was “inactive” each time. Also, the Potency result in [7] and in assay [8] was “inactive” each time. Moreover, in assay [4], the max response is 2.99%.
For `OCCN1CCN(CCCN2c3ccccc3C=Cc3ccccc32)CC1`, the Potency entry in [1], in [2], in assay [3], in assay [10], in [5] and in assay [6] was “inactive” in each case. For the same compound, the Potency entry in [9], in [7] and in assay [8] was “inactive” in each case.
Take `Cc1cc(C(=O)O)ccc1[N+](=O)[O-]`: the Potency result in assay [1], in assay [2], in assay [3], in assay [10], in [5] and in assay [6] was “inactive” each time. The Potency result in assay [9], in assay [7] and in assay [8] was “inactive” throughout.
As to `COc1ccc(C(=O)N2CCN(CC(=O)N3CCOCC3)CC2)cc1`, the Potency result in assay [1], in assay [2], in assay [3], in [5], in assay [6] and in [9] was “inactive” in each case. In addition, the Potency result in assay [7] and in assay [8] was “inactive” each time. For the same compound, in assay [4], the max response is 2.37%.
In the case of `CCCCCCCCCCCCCCOS(=O)(=O)O`, the Potency in assay [1] was 43.6 µM (active); in assay [10] it was 43.6 µM (active); in [5], 34.7 µM (active); in [9] it was 34.7 µM (active). Also, the Potency result in assay [2], in assay [3], in [6] and in assay [8] was “inactive” throughout.
Turning to `COc1ccc(C(=O)Nc2nc3ccccc3c(NCc3ccccc3)c2C#N)cc1`, the Potency entry in assay [1], in assay [2], in assay [5], in assay [9], in [7] and in [8] was “inactive” each time. The max response in assay [4] was -18.2%.
